Among the data in the OligoGym collection are sensor-assay potency score (higher = more potent) values, retold here.
Note: reference of the scale not given here.

For the first assay, the target named is ASPRV1. In words: pooled miR-30 sensor sort-seq; sequence = guide strand. To be noted: shRNA.
For TTGCCTAGGGACACCGCTGTAT, the sensor-assay potency score (higher = more potent) is -1.05.

TTGAGTCTTTGTCATCAACAGC had a sensor-assay potency score (higher = more potent) of -1.26.

The sequence TTCAGGAACCTTAGCTTGGTGA showed a sensor-assay potency score (higher = more potent) of -1.12.

As for TCTTTCAGGAACCTTAGCTTGG, the sensor-assay potency score (higher = more potent) was -0.57.

For the sequence TAGCTTGGTGATATGGTCCCAA, the sensor-assay potency score (higher = more potent) was 0.0777.

Take TTCAGCACCATTGGCCACCTTT: the sensor-assay potency score (higher = more potent) is -0.724.

As for TGAGATAGTAGCCCTTACCCAT, the sensor-assay potency score (higher = more potent) was -0.959.

ATTGATGACTTCAAAGCTGTGC gave a sensor-assay potency score (higher = more potent) of 0.217.

Take TTTGTCATCAACAGCAGCTTGA: the sensor-assay potency score (higher = more potent) is -0.258.

The sequence TTTCAGGAACCTTAGCTTGGTG had a sensor-assay potency score (higher = more potent) of -0.909.

For another assay, the target named is ASTE1. Described as above. To be noted: shRNA.
The sequence TATTCTTCCATGGAACAGCAGA came in with a sensor-assay potency score (higher = more potent) of -0.626.

Turning to TAGCTTTGCTTTGGTCTCGGTG, the sensor-assay potency score (higher = more potent) was -0.912.

For TTGAACTGAAGCAAAGACGGTG, the sensor-assay potency score (higher = more potent) was 0.0207.

Consider TTGAATTTGATCTACCTTTTGG, for which the sensor-assay potency score (higher = more potent) is -0.435.

TAGATATTCATAAAGTTGCTTA gave a sensor-assay potency score (higher = more potent) of -0.483.

Take TTTTCAACCATTAACAACCCAA: the sensor-assay potency score (higher = more potent) is -0.22.

The sequence TTTTTTTTTGAATTTGATCTAC gave a sensor-assay potency score (higher = more potent) of -0.318.

On to TAGAACAGCTGGTATTCTGTTT, for which the sensor-assay potency score (higher = more potent) was -0.362.

On to TTCATTACTATGATCTTCCACA, for which the sensor-assay potency score (higher = more potent) was -0.12.

As to TTATCTAGTGCTTCGGTAGGGT, the sensor-assay potency score (higher = more potent) was found to be 0.589.

TTTTTGAATTTGATCTACCTTT gave a sensor-assay potency score (higher = more potent) of -0.342.

In the case of TTATCTGAAATGTCACATCCTC, the sensor-assay potency score (higher = more potent) was determined as 0.002.

The target in another assay is ATG13. Described as above. To be noted: shRNA.
TTGATTTCTTTATCACACTTTT yielded a sensor-assay potency score (higher = more potent) of -0.851.

For the sequence TATCATAACAAAGTCATCATGG, the sensor-assay potency score (higher = more potent) was 0.359.

As for TTTATCACACTTTTCATTCATT, the sensor-assay potency score (higher = more potent) is -0.513.

As to TTCAGTATCCTCACTACTGGAG, the sensor-assay potency score (higher = more potent) was -0.0842.

The sequence TGACAGTCTGTTGTACACCGTG returned a sensor-assay potency score (higher = more potent) of -0.356.

Turning to TTGGAGAAGATGATGAACGAGT, the sensor-assay potency score (higher = more potent) was determined as 0.0356.

Take AAATTTAATAAACTTGTCCAGG: the sensor-assay potency score (higher = more potent) is -1.15.

As for TTGCTAAGTTGAACCAATCTGA, the sensor-assay potency score (higher = more potent) was determined as 0.054.

In turn, TTGAGAGTCTTCTACAGACGGG showed a sensor-assay potency score (higher = more potent) of -0.452.

In the case of TTCAGCAGCAATGACAGTCTGT, the sensor-assay potency score (higher = more potent) amounted to 0.524.

For TTCAAGACACCATATTTCCAGC, the sensor-assay potency score (higher = more potent) is -0.751.

For the next assay, the target named is ATG16L1. Described as above. To be noted: shRNA.
TTCCCTGTGAGCACACTCCAGA: the sensor-assay potency score (higher = more potent) is -0.634.

As to TTTTTCTCCAAATACTTCCCAA, the sensor-assay potency score (higher = more potent) is -0.436.

Take TTTGTCCACACTGACAACGTGC: the sensor-assay potency score (higher = more potent) is -0.838.

Sequence TTTCTTGTAGCTGATTGTCATT registered a sensor-assay potency score (higher = more potent) of -1.43.

Sequence TTTTGCTTCATTCATCTGCATC gave a sensor-assay potency score (higher = more potent) of -1.44.

Regarding TTTATGCAGACTTTGCTGCGTA, the sensor-assay potency score (higher = more potent) was -0.62.

In turn, ATGAGTATCCACATTGTCCTGG returned a sensor-assay potency score (higher = more potent) of -0.348.
